Bioassay records from PubChem.
HP1b binding inh: HP1-beta chromodomain-methylated histone interaction inhibition | P83916 | AlphaScreen HP1-beta / biotin-H3K9me3 peptide binding | Potency, µM (doses to about 114 µM), for inactives: top-dose activity change, negative = inhibition, most hits filed as inhibitors | 390,000 compounds, 0.56% hits | AID 540317; also: nearly all actives have a fitted effect of over 70% in size
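Compound inhibition of the preformed complex between 50 nM HP1-beta and 50 nM biotinylated H3K9me3 peptide was read by AlphaScreen. Buffer was PBS pH 7.4 with 0.01% Tween-20. Incubations ran 30 min at room temperature, with 10 ug/mL donor/acceptor beads.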
L3MBTL1 inh: blocks human L3MBTL1. Q9Y468. AlphaScreen L3MBTL1–H3K9me1 peptide binding. Potency, µM (doses to about 57.1 µM), without a hit: at the top dose activity, negative = inhibition, hits mostly inhibitors. 230,000 compounds, 0.66% hits. AID 485360; also: % is scaled to controls: 0 for no effect and ±100 for the full control effect; nearly all actives have a fitted effect of over 60% in size
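L3MBTL1 50 nM + b-AHA-H3(1-15)K9me1 75 nM, 30 min RT; compound added, 30 min RT; streptavidin donor/Ni-chelate acceptor beads 10 ug/mL each final, 30 min RT dark; AlphaScreen read.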
JMJD2A Tudor: blocks the human JMJD2A Tudor domain; AlphaScreen JMJD2A-Tudor / H3K4me3 peptide binding; Potency, µM (series often up to 114 µM), for the others: top-dose activity change, negative = inhibition, usual class: inhibitors; 390,000 compounds, 4.4% hits; also: % is scaled to controls: 0 for no effect and ±100 for the full control effect; nearly all actives have a fitted effect of over 50% in size
Target sequence (O75164 whole entry, looked up, the tested form may be a part): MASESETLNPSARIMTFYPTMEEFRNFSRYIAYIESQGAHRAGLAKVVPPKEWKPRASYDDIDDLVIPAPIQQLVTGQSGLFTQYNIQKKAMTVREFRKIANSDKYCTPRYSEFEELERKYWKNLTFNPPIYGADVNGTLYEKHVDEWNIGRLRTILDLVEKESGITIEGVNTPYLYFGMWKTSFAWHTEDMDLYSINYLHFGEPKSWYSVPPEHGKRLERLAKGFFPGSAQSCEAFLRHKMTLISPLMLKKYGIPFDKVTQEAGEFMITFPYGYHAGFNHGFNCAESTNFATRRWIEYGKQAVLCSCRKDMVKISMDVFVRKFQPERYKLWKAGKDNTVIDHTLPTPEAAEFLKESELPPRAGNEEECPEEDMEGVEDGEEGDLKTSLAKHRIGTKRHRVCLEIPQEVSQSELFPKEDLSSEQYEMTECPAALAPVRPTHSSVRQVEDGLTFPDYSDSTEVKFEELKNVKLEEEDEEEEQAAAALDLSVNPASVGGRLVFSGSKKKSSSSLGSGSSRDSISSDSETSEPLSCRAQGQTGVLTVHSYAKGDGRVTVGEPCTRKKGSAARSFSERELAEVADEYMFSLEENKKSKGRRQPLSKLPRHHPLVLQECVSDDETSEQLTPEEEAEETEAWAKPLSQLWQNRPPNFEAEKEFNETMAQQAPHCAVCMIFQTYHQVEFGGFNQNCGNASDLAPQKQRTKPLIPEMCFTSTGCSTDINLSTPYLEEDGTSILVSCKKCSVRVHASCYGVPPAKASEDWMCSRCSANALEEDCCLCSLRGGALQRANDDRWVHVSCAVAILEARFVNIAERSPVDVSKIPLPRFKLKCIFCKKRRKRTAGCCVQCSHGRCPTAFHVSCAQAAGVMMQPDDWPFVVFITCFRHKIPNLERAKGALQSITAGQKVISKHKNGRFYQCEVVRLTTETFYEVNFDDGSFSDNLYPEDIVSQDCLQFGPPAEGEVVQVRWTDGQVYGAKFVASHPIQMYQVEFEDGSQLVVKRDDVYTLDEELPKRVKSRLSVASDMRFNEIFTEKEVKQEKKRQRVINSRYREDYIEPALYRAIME
PLK1 PBD block: blocks phosphopeptide binding to human PLK1 polo-box domain | Plk1 PBD binding of FITC phosphopeptide, fluorescence polarization | 360,000 compounds, 2.8% hits | P53350 | Potency, µM, for the others: max response, negative = inhibition, most hits filed as inhibitors; also: series mostly up to about 57 µM; % is scaled to controls: 0 for no effect and ±100 for the full control effect; nearly all actives have a fitted effect of over 65% in size
BAZ2B inh: inhibitors of human BAZ2B bromodomain | AlphaScreen BAZ2B-H3K14Ac peptide displacement | Potency, µM (titrated, usually from 114 µM), without a hit: top-dose activity change, negative = inhibition, usual class: inhibitors | 360,000 compounds, 4.4% hits | Q9UIF8 | AID 504333; also: % is scaled to controls: 0 for no effect and ±100 for the full control effect; nearly all actives have a fitted effect of over 60% in size
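Compounds, titrated to a top concentration of 110 uM, were incubated 30 min at room temperature with preformed BAZ2B/acetyl-K14 H3 peptide complex (50 nM each). Proximity signal was measured by AlphaScreen after 20 min with beads.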
VDR inh: inhibitors of human vitamin D receptor; VDR-SRC2-3 peptide fluorescence polarization, 2 h; Potency, µM, for inactives: max response, negative = inhibition, hits mostly inhibitors; 400,000 compounds, 0.93% hits; AID 504847; also: % is scaled to controls: 0 for no effect and ±100 for the full control effect
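Fluorescence polarization assay of small-molecule disruption of VDR binding to coregulator peptide SRC2-3. Compounds and controls pin-transferred, then read after 2 h incubation at ambient room temperature.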
Numbers without * were called inactive; ? = inconclusive; / = not tested or not shown; ! = a repeat was not active; [ ] = dose if it differs, or a comment. In the library only some 6.9% were active in any assay of this set; here they are far more common. Calls follow the shape of the dose curve; as a rule, active = well fitted curve in the direction sought with a large enough effect; inconclusive = small, poorly fitted or top-dose-only effect, or another doubt; inactive = no such curve, though single readings can be large; an effect the other way counts as inactive or inconclusive. Potency is read from the fitted curve at half-maximal effect.

SMILES | HP1b binding inh | L3MBTL1 inh | JMJD2A Tudor | PLK1 PBD block | BAZ2B inh | VDR inh
O=C(N/N=C/c1cccnc1)c1ccc(Cl)c(Cl)c1 | 36.6% | / | 3.2% | 1.1% | / | 0.4%
CCN(CC)C(=O)c1sc(NC(=O)c2ccoc2C)c(C(=O)OC)c1C | ? | -3.5% | -28.7% | 21.2µM* | 0.5% | ?
O=C1CS(=O)(=O)C2(C(=O)N(Cc3cccc(F)c3)c3ccccc32)N1c1ccccc1 (stereo unspecified) | 13.0% | / | -20.4% | / | -4.0%[57.1 µM] | -9.6%
COC(=O)Cn1c(=O)c(C)nc2ccccc21 | -15.0% | 4.0% | ? | 29.9µM* | -4.6% | -17.9%
NNc1ccccc1C(F)(F)F | ? | ? | 31.6µM* | -12.0% | 50.1µM* | -7.5%
CC(C)(C)C(=O)N1CCc2cc(-c3csc(N)n3)ccc21 | -12.5% | -2.9% | -29.5% | -20.9% | 50.1µM* | -2.0%
C=CCN1CCN(C(c2ccc(OC)c(OC)c2)c2nnnn2C(C)(C)C)CC1 (stereo unspecified) | 50.4% | -2.1% | 0.0% | -3.7% | 79.4µM* | -13.5%
COc1ccccc1C(C)NCC(=O)NC(=O)NCc1ccco1 (stereo unspecified) | -7.5% | -13.1% | ? | -4.8% | 50.1µM* | -19.7%
Cc1cc(C)n(C(C[N+](=O)[O-])c2ccc(Cl)cc2)n1 (stereo unspecified) | -3.2% | / | ? | 16.8µM* | ? | ?
Cc1coc2c(C)c3oc(=O)c(CCC(=O)N4CCC(C(=O)NCCCC(=O)O)(c5ccccc5)CC4)c(C)c3cc12 | 16.5% | / | 15.2% | -3.6% | -33.8% | ?
CC1=C(CC(=O)c2ccc(Cl)cc2)C(=O)c2ccccc2C1=O | -52.7% | ? | 31.6µM* | ? | 31.6µM* | -14.2%
COc1ccc(CNS(=O)(=O)c2cnc(N)nc2)cc1 | 22.1%[57 µM] | / | 7.1% | / | 3.8% | 1.1%
Cc1cc(Cl)c2oc(C(=O)N3CCN(c4cccc(C)n4)CC3)c(C)c2c1 | -20.9% | -3.1%[2.29 µM] | ? | -27.5% | ? | ?
Cn1nc(C(=O)N2CCN(C(c3ccccc3)c3ccccc3)CC2)c2ccccc2c1=O | 39.4% | -6.2% | -5.1%[11.4 µM] | -9.7% | ? | 10.5%
CCOC(=O)c1sc(NC(=O)c2cccnc2)c(C#N)c1C | 26.6% | 3.6% | -8.7% | -5.9% | -8.4% | 2.1%
C[C@@H]1O[C@H](O[C@@H]2[C@H](C)O[C@H](O[C@@H]3[C@H](C)O[C@H](O[C@H]4CC[C@]5(C)[C@@H](CC[C@@H]6[C@H]5C[C@@H](O)[C@]5(C)[C@@H](C7=CC(=O)OC7)CC[C@]65O)C4)C[C@@H]3O)C[C@@H]2O)C[C@H](O)[C@@H]1O | / | / | / | / | / | -1.7%
CC(C)(C)c1ccc(O)c(N=Cc2cc(Br)ccc2O)c1 | ? | -17.3% | 3.98µM* | 3.0% | -19.8% | -5.3%
COc1ccc(CN2C(=O)c3cccnc3C2Nc2cc(Cl)ccc2OC)cc1 (stereo unspecified) | -23.1% | ? | 20µM* | -11.4% | 25.1µM* | 4.4%
CCc1cccc(NC(=O)c2ccc3c(c2)N(Cc2cccc(Cl)c2)C(=O)c2ccccc2S3=O)c1 (stereo unspecified) | 30.5% | / | -13.8% | / | 2.1% | 3.8%
CC(=O)C1=NOC2C(=O)N(c3ccccc3)C(=O)C12 (stereo unspecified) | 63.9% | / | -6.3% | -0.3% | -1.2% | -6.8%
CCOc1ccccc1C1NC(c2ccc3c(c2)OCO3)=CC(c2ccccc2O)N1 (stereo unspecified) | 8.0%[57 µM] | / | -17.7%[57.1 µM] | / | / | -16.1%
CCCC[C@@H]1Cc2[nH][nH]c(=O)c2[C@H](c2ccc(C(C)C)cc2)O1 | / | / | / | 9.47µM* | / | /
O=C(O)CCCn1cc(NC(=O)c2cc(F)c(F)cc2Cl)cn1 | -16.1% | 24.4% | -30.8%[11.4 µM] | 8.44µM* | -2.2% | ?
O=C(Nc1ccc2oc(-c3ccncc3)nc2c1)c1ccc2c(c1)OCCO2 | -19.4% | / | 56.2µM* | 7.5% | 56.2µM* | -3.1%
CCOc1ccc(CCNC(=O)c2cc3c(-c4ccccc4F)nn(C)c3s2)cc1OCC | 19.2% | / | -23.0% | / | / | 4.8%
SMILES | HP1b binding inh | L3MBTL1 inh | JMJD2A Tudor | PLK1 PBD block | BAZ2B inh | VDR inh
O=c1c(O)c(-c2ccccc2)oc2cc(O)cc(O)c12 | 34.2% | -4.8% | -29.9% | -1.9% | / | 2.9%
CCOC(=O)CC(=O)CSc1nc(-c2ccccc2)cc(-c2ccccc2)c1C#N | 43.8% | 17.4% | 16.4% | -9.8% | 10.8% | -15.4%
Cc1ccc(N2C(S)=C(C#N)C(=O)NC2c2ccco2)cc1 (stereo unspecified) | 20.1% | 17.9% | -21.1% | -28.1% | -17.1% | 39.8µM*
CCN(CC)c1ccc(N=Nc2nn(C)c(C)c2[N+](=O)[O-])cc1 | 14.1µM* | ? | ? | -0.4% | 10µM* | -5.5%
COc1ccc(NC(=S)NC(=O)c2ccccc2Cl)cc1 | ? | / | -28.1% | 26.7µM* | -17.1% | -19.1%
N#Cc1ccc2c(c1)C[C@]1(c3ccsc3)Oc3c(c(=O)oc4ccccc34)C2O1 | / | / | / | / | 12.6µM* | /
COc1ccc(-c2nc(=S)[nH][nH]2)cc1OC | ? | 10.1% | 2.82µM* | -8.8% | 56.2µM* | -19.5%
CCOC(=O)c1[nH]c(C)c(/C(O)=C2\C(=O)C(=O)N(CCCn3ccnc3)C2c2ccncc2)c1C (stereo unspecified) | 21.3% | -1.2% | 35.5µM* | -5.8% | ? | -2.7%
CC1CC(C)CN(CCCSc2ccccc2)C1 (stereo unspecified) | ? | -15.4% | 28.2µM* | -4.8% | ? | 11.6%
COc1cc2ccc(C(=O)O)cc2cc1OC | / | / | / | -11.0% | / | /
CCC(CO)Oc1cc(NCc2ccc(Cl)cc2Cl)c2ncn(C(C)C)c2c1 (stereo unspecified) | -17.9% | -25.0% | 39.8µM* | -10.0% | / | 4.4%
COc1ccc(C(=O)N/C(=C\c2cccc3ccccc23)C(=O)N2CCN(C)CC2)cc1OC | 20.5% | -3.4% | -17.9% | -10.5% | -8.4% | -1.6%
COc1cc(Cl)c(C)cc1Nc1nc2ccccc2c2nnc(C)n12 | 77.5% | / | -3.8% | / | 16.2% | 3.0%
COc1ccc(NC(=S)NNC(=O)CNc2ccc(Cl)cc2)cc1 | -9.9% | 15.6% | -32.6% | 26.7µM* | ? | -15.6%
COc1cc(-c2nc(CN3CCCN(C(=O)c4ccco4)CC3)c(C)o2)ccc1F | -12.6% | -8.3% | ? | 29.9µM* | -29.4% | -12.1%
CN1CCN(S(=O)(=O)c2ccc(NC(=S)NC(=O)c3ccccc3)cc2)CC1 | -16.3% | / | -28.5% | 26.7µM* | ? | -1.7%
O=C(CSc1ccc(Cl)cc1)NC(=O)c1ccccc1 | 62.9% | 6.0% | 6.7% | 11.9µM* | 7.3% | -20.9%
CCOc1ccc2c(c1)C(C)=CC(C)(C)N2 | -7.1% | -12.5% | ? | -1.6% | 50.1µM* | 44.7µM*!
Cc1c(Cl)cccc1NS(=O)(=O)c1cc2c(cc1Cl)CCC(=O)N2 | / | / | -9.2% | / | / | /
COc1ccc(N2CCN(C(CNC(=O)c3c(F)cccc3F)c3ccc4c(c3)OCO4)CC2)cc1 (stereo unspecified) | -11.4%[57 µM] | / | 50.1µM* | / | ? | 9.5%
CCNc1ncc2nc(-c3cn(C)c4ccccc34)c(=O)n(-c3ccccc3)c2n1 | / | / | / | / | / | -3.5%
COc1ccccc1N1CCN(Cc2cc(Br)c(O)c3ncccc23)CC1 | 18.0% | / | 39.8µM* | ? | 12.6µM* | -8.8%
CCOC(=O)c1c(NC(=O)OC)sc(C(=O)N(CC)CC)c1C | 15.9% | 13.6% | -8.4% | 23.8µM* | -4.3% | -5.5%
COc1ccc(CC(=O)N(C)CC(=O)Nc2ccccc2SC)cc1 | -5.5% | / | 28.2µM* | 23.8µM* | 2.1% | ?
CCN1CCN(C(=O)CCN(CC(C)C)c2nc(-c3cccs3)nc3ccccc23)CC1 | / | / | -19.7% | / | / | /
